Reference: the supplement of paper PMC10849652
About 7,900 targets were measured; listed, in parts, are those with a hit and a random draw of the rest. About 0.6% of all pairs of compound and target were hits. Unmarked numbers belong to inactive results.

Experiments:
Assay in all cases: log2 fold change, soluble protein after heating vs DMSO (PISA); higher = thermal stabilisation; K562 cells, 10 uM, 30 min; active = over 0.2 and 3.5 SD of the protein, either way, in both replicates (recomputed)
[1] = compound: C#Cc1cccc(Nc2ncnc3cc(OCCOC)c(OCCOC)cc23)c1 [erlotinib]
How it was run: (§1)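 Aliquots of K562 cells (2×10^6 cells/mL) treated with 10 μM compound for 30 min were heated for 3 min over 48°C-58°C. After pooling and extraction in PBS with 0.5% NP-40 at 4°C, soluble protein from a 21,000xg, 90 min spin was quantified by TMTpro 16plex LC-MS/MS with channel sums equalised. Thermal stability is expressed against control samples, from duplicates, as a log2 fold change.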

[2] = compound: C/C(=N\NC(=O)C1=CC(=CC=C1)S(=O)(=O)N2CCOCC2)/C3=C(C=CC(=C3)Cl)O
How it was run: as §1

[3] = compound: C1=CC(=C(C=C1Cl)C2=NC3=NC=CN=C3C(=N2)NC4=CC=NC=C4)F
How it was run: as §1

[4] = compound: C1=CC(=CC=C1C2=NC3=C(N2)C=C(C=C3)C(=O)N)OC4=CC=C(C=C4)Cl
How it was run: as §1

[5] = compound: C1=CC2=C(C=CC(=C2)/C=C\3/C(=O)NC(=NCC4=CC=CS4)S3)N=C1
How it was run: as §1

[6] = compound: C1=CC2=NC=CN=C2C=C1/C=C/3\C(=O)NC(=O)S3
How it was run: as §1

[7] = compound: C1=CC=C(C=C1)C2=NC(=C(N2)C3=CC=NC=C3)C4=CC(=C(C=C4)Cl)O
How it was run: as §1

[8] = compound: C1=CC=C2C(=C1)C3=NNC4=CC=CC(=C43)C2=O
How it was run: as §1

[9] = compound: C1CCN(C1)C(=O)NC2=CC=CC(=C2)NC3=NC=C(C(=N3)NCCC4=CN=CN4)Br
How it was run: as §1

[10] = compound: C1CN(CCC1(CC2=CC=C(C=C2)Cl)N)C3=NC=NC4=C3C=CN4
How it was run: as §1

Chain of UniProt O00584 (O00584 whole entry, looked up): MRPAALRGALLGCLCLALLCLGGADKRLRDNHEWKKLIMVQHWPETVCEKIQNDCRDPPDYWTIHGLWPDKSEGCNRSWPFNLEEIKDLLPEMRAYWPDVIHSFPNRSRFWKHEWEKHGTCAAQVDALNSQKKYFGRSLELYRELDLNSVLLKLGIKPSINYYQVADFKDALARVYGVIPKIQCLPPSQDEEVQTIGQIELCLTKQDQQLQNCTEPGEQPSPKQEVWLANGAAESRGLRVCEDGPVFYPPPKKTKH
Chain of UniProt Q9H4A4 (Q9H4A4 whole entry, looked up): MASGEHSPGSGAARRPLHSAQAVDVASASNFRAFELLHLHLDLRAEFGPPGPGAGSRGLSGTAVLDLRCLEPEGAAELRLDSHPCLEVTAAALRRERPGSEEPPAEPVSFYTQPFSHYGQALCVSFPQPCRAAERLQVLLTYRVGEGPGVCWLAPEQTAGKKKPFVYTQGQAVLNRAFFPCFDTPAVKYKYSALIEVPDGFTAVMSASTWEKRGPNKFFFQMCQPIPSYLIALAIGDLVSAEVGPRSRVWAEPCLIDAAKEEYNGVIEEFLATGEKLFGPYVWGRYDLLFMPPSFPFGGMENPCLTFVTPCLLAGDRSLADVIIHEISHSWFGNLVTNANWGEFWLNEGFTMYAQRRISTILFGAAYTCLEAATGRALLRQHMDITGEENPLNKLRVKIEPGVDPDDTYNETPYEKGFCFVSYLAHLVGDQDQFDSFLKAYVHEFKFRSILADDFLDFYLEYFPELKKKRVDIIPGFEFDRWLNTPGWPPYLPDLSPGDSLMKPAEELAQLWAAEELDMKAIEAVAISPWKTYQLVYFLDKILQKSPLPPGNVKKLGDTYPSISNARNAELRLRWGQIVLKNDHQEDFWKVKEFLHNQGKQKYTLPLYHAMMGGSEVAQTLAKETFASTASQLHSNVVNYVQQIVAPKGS
Chain of UniProt Q96EV2 (Q96EV2 whole entry, looked up): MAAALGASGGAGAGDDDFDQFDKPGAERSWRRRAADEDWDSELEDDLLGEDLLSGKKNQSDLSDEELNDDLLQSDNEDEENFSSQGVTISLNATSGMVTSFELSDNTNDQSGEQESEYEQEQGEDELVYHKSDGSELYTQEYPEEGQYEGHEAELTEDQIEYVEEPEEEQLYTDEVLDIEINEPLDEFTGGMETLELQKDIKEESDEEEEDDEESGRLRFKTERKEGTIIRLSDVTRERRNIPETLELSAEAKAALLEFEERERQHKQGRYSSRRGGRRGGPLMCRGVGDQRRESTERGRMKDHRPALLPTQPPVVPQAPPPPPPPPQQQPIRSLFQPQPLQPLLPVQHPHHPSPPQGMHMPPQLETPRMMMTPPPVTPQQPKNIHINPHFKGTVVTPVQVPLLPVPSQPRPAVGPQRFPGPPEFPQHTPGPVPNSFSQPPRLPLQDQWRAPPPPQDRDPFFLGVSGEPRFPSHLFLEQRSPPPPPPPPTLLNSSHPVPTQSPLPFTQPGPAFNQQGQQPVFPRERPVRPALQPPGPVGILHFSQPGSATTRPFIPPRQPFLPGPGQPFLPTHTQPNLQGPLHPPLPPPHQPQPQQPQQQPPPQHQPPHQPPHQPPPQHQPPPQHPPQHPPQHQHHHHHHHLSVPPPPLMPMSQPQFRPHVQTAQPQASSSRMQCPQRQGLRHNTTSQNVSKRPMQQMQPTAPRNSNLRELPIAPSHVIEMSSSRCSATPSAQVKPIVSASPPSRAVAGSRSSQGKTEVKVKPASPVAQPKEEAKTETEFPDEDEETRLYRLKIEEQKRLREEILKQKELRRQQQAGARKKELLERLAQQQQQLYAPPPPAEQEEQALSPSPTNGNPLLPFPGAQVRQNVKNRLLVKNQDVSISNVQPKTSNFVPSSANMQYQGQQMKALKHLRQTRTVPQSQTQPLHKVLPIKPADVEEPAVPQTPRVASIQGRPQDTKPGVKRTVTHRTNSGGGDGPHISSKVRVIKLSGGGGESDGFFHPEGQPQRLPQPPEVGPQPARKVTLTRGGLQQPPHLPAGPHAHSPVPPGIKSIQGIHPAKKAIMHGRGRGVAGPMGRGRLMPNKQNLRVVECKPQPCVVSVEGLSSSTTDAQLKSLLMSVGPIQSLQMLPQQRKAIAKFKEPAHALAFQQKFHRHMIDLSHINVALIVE
Chain of UniProt Q06609 (Q06609 whole entry, looked up): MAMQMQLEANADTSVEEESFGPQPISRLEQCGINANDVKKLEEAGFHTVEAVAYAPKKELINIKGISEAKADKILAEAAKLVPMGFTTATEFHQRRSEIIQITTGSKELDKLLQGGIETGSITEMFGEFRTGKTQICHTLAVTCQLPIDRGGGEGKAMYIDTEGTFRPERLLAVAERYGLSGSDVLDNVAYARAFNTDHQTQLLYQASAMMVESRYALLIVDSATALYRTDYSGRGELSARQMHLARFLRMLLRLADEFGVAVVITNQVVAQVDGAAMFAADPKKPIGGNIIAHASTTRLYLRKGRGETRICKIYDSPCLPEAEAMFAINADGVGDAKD
Chain of UniProt Q96DX4 (Q96DX4 whole entry, looked up): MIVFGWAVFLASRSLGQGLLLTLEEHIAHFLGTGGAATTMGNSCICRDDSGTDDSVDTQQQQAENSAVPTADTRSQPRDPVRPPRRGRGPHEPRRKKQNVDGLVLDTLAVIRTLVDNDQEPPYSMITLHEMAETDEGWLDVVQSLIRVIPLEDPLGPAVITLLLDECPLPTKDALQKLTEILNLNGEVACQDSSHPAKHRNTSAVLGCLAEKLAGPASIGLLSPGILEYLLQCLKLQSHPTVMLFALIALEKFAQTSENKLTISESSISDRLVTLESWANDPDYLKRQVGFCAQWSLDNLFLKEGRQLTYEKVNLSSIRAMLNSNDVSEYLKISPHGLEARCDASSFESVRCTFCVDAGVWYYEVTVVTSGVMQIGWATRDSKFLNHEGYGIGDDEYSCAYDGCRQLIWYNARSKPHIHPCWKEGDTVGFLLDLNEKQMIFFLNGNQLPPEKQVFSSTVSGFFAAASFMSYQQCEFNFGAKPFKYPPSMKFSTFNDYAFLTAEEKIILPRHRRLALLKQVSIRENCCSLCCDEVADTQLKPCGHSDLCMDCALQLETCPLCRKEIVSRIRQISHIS
Chain of UniProt Q9HB90 (Q9HB90 whole entry, looked up): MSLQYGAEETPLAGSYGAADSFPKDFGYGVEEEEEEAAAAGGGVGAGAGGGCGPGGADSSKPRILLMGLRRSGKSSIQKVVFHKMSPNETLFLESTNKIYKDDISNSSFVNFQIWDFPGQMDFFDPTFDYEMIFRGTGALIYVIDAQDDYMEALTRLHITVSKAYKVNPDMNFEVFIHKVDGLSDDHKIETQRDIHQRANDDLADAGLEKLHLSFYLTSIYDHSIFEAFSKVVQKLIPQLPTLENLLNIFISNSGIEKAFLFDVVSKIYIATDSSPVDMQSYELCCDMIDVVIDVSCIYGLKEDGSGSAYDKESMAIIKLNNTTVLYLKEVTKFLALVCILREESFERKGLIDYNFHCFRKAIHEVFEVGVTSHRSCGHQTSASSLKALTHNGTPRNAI
Chain of UniProt Q9GZR1 (Q9GZR1 whole entry, looked up): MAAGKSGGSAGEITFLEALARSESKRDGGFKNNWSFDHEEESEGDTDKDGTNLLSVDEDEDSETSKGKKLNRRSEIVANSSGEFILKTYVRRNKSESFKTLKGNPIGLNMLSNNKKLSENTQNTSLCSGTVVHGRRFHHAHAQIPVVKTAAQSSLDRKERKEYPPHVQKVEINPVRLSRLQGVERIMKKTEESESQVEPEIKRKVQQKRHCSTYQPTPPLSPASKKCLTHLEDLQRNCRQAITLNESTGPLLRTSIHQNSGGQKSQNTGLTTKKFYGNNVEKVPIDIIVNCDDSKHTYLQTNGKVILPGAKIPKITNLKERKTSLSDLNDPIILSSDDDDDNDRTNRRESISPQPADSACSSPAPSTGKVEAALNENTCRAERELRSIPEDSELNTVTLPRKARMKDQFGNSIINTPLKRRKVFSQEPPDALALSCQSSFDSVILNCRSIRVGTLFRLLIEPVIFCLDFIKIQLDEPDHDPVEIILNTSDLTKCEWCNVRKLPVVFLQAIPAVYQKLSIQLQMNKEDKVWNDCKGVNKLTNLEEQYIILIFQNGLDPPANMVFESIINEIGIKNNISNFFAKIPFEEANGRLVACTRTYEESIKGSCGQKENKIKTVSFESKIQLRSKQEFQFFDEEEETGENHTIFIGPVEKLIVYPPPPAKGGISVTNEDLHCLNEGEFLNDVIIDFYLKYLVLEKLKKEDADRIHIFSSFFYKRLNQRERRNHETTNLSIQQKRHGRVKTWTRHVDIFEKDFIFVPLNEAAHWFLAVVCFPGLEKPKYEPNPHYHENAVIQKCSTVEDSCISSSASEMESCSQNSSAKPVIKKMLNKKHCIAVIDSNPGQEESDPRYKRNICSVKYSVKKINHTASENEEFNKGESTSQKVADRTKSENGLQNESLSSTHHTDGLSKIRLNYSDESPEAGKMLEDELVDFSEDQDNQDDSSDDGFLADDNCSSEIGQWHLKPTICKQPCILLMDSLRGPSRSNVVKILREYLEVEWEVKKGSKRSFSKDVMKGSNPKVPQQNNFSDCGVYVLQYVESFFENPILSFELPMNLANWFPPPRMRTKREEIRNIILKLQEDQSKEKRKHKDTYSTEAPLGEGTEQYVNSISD
Chain of UniProt Q8WWV3 (Q8WWV3 whole entry, looked up): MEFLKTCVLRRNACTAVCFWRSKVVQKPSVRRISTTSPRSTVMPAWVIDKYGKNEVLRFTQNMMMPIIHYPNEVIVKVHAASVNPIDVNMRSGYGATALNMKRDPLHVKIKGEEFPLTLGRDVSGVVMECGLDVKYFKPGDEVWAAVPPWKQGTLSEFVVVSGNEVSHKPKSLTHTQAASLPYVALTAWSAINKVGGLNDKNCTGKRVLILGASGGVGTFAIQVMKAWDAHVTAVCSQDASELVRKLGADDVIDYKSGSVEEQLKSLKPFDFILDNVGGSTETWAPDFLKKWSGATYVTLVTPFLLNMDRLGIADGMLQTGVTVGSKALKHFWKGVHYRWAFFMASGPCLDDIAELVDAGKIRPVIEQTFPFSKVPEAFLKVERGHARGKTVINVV

Row | Target | log2 fold change [1] | log2 fold change [2] | log2 fold change [3] | log2 fold change [4] | log2 fold change [5] | log2 fold change [6] | log2 fold change [7] | log2 fold change [8] | log2 fold change [9] | log2 fold change [10]
1 | RNPEP (UniProt Q9H4A4) | 0.053 | 0.053 | 0.053 | 0.007 | 0.009 | 0.019 | 0.036 | -0.008 | -0.004 | -0.016
2 | RPS3 (UniProt P23396) | -0.136 | -0.072 | -0.224 | 0.061 | -0.026 | -0.027 | -0.073 | -0.03 | 0.093 | -0.156
3 | RRAGC (UniProt Q9HB90) | 0.014 | 0.03 | 0.047 | -0.007 | 0.019 | 0.013 | -0.051 | -0.02 | 0.014 | 0.052
4 | SCYL3 isoform 2 (UniProt Q8IZE3) | 0.046 | 0.055 | 0.07 | -0.05 | 0.068 | -0.024 | 0.058 | 0.014 | 0.093 | 0.123
5 | SAMSN1 isoform 3 (UniProt Q9NSI8) | 0.027 | 0.012 | -0.006 | 0.001 | 0.037 | 0.021 | -0.009 | -0.022 | 0.007 | -0.114
6 | RSPRY1 (UniProt Q96DX4) | 0.028 | 0.079 | 0.016 | 0.041 | 0.017 | -0.042 | -0.006 | -0.026 | -0.014 | 0.033
7 | RBBP6 (UniProt Q7Z6E9) | -0.01 | 0.005 | 0.014 | -0.034 | -0.037 | 0 | 0.025 | -0.005 | -0.067 | 0.003
8 | RNASET2 (UniProt O00584) | 0.027 | -0.007 | -0.006 | 0.002 | 0.012 | -0.014 | -0.001 | -0.027 | 0.034 | 0.052
9 | SESN2 (UniProt P58004) | 0.154 | 0.108 | -0.039 | -0.003 | 0.016 | 0.007 | -0.009 | -0.008 | -0.041 | -0.109
10 | RAD51 (UniProt Q06609) | 0.29 | 0.06 | 0.044 | 0.032 | 0.067 | 0.017 | -0.025 | -0.032 | -0.014 | 0.013
11 | RTN4IP1 (UniProt Q8WWV3) | 0.016 | 0 | 0.041 | 0.066 | 0.048 | -0.08 | 0.014 | 0.027 | -0.064 | 0.074
12 | SENP6 (UniProt Q9GZR1) | 0.028 | 0.033 | 0.237 (active) | -0.049 | -0.029 | 0.08 | -0.011 | -0.078 | -0.061 | 0.049
13 | RPS4X (UniProt P62701) | -0.177 | -0.092 | -0.37 | 0.054 | -0.042 | -0.033 | -0.043 | 0.043 | 0.076 | -0.221
14 | RBM33 (UniProt Q96EV2) | 0.017 | 0.04 | -0.022 | -0.011 | 0 | 0.01 | 0.001 | -0.114 | 0.034 | 0.038
15 | RTF2 (UniProt Q9BY42) | 0.026 | 0.063 | 0.035 | -0.049 | -0.049 | -0.023 | -0.035 | -0.02 | -0.074 | 0.045
